Each structure is given as a SMILES string. Activity calls are given as the source filed them.

Assay [1] is described as follows: optical density shifts of acrAB sulA E. coli – strain DRC41, OD650, 48 h, E. coli filamentation inducer project, primary screen (AID 1152).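 Further: E. coli MC1000 strain DRC41 lacking acrAB efflux pump and sulA.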 The note with it: higher = more signal, called active from +8 up or from −8 down.
Assay [2] is described as follows: probe aLefty1 binding on compound microarray – biochemical, small-molecule microarray, 635/667 nm fluorescence, primary screen (AID 1153).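 Further: score merges spot fluorescence with signal-to-noise ratio from the scanned slide images.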 The note with it: higher = more signal.
Assay [3] can be described thus: plasmodial surface anion channel blockers, osmotic lysis – cell-based, P. falciparum Indochina, OD700, 1 h, primary screen (AID 1154). The note with it: P. falciparum Indochina infected RBC osmotic lysis, higher = more signal, called active from +8 up or from −8 down.
Assay [4] in a line: plasmodial surface anion channel blockers, osmotic lysis – cell-based, P. falciparum Indochina, OD700, 2 h, primary screen (AID 1155).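 Further: lysis reports solute entry through the parasite surface anion channel PSAC.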 The note with it: P. falciparum Indochina infected erythrocytes, higher = more signal, called active from +8 up or from −8 down.
The nature of assay [5]: changes in parasitized red cell lysis, either direction – P. falciparum Indochina, OD700, 3 h, PSAC antagonist project, primary screen (AID 1156). The note with it: P. falciparum-infected erythrocytes, osmotic lysis, higher = more signal, called active from +8 up or from −8 down.
The nature of assay [6]: plasmodial surface anion channel blockers, osmotic lysis – cell-based, P. falciparum Indochina, OD700, 18 h, primary screen (AID 1157). The note with it: P. falciparum Indochina infected erythrocytes, osmotic lysis OD700, 18 h; higher = more signal, called active from +8 up or from −8 down.
The nature of assay [7]: S6 kinase pathway phospho-S6 level changes – cell-based, A549, cytoblot, luminescence, serum-stimulated, primary screen (AID 1158).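 Further: serum-stimulated A549 lung adenocarcinoma cells; signal is phosphorylated S6 detected by cytoblot immunostaining with HRP secondary.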 The note with it: 5 h, higher = more signal.
The target of assay [8] is NADPH oxidase 2 (Homo sapiens) (UniProt P04839). Description: compounds shifting NOX2 Amplex Red fluorescence – cell-based, HEK293-NOX2, PMA-stimulated, NOX inhibitor project, primary screen (AID 1159). Further: test concentration not given here. The note with it: 45 min, higher = more signal, called active from +8 up or from −8 down.
Sequence of NADPH oxidase 2 (Homo sapiens) (P04839 whole entry, looked up): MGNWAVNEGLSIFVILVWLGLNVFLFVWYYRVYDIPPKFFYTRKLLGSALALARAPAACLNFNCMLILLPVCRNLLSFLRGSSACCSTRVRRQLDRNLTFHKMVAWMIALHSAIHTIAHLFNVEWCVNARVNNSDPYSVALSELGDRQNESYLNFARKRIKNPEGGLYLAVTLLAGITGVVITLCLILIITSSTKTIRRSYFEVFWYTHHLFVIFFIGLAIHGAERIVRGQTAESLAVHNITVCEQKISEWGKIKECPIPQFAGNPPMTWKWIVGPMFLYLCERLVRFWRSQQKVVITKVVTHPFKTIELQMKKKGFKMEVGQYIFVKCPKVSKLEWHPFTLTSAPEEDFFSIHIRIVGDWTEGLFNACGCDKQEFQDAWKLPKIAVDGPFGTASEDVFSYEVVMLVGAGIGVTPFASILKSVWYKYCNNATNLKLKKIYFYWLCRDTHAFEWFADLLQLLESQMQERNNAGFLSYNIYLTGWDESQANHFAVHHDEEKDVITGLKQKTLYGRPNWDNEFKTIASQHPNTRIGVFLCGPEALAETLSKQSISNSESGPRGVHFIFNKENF
The target of assay [9] is NADPH oxidase 4 (Homo sapiens) (UniProt Q9NPH5). The assay can be described thus: compounds shifting NOX4 Amplex Red fluorescence – cell-based, HEK293-NOX4, tetracycline-induced, NOX inhibitor project, primary screen (AID 1160). Conditions: HEK293-NOX4, Amplex Red H2O2 fluorescence, 45 min; higher = more signal, called active from +8 up or from −8 down.
Sequence of NADPH oxidase 4 (Homo sapiens) (Q9NPH5 whole entry, looked up): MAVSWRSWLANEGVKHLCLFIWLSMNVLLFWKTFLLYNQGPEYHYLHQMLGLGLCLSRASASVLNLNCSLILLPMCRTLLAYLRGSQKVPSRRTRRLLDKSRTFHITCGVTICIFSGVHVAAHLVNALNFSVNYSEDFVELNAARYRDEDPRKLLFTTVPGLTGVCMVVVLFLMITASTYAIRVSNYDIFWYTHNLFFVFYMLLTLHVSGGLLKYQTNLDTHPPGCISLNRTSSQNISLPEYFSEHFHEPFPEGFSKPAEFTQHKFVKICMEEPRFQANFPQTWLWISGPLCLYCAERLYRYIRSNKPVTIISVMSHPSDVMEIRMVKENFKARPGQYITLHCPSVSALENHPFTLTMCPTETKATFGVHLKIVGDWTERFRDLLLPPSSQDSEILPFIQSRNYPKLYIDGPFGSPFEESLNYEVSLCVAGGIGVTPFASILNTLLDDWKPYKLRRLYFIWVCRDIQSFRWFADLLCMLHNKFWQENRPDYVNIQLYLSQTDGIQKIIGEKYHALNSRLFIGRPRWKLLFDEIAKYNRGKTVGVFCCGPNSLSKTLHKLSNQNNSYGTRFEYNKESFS
Assay [10] deals with NADPH oxidase 5 (Homo sapiens) (UniProt Q96PH1). Description: compounds shifting NOX5 Amplex Red fluorescence – cell-based, HEK293-NOX5, NOX inhibitor project, primary screen (AID 1161). The note with it: HEK293-NOX5, ionomycin, 45 min, higher = more signal.
Sequence of NADPH oxidase 5 (Homo sapiens) (Q96PH1 whole entry, looked up): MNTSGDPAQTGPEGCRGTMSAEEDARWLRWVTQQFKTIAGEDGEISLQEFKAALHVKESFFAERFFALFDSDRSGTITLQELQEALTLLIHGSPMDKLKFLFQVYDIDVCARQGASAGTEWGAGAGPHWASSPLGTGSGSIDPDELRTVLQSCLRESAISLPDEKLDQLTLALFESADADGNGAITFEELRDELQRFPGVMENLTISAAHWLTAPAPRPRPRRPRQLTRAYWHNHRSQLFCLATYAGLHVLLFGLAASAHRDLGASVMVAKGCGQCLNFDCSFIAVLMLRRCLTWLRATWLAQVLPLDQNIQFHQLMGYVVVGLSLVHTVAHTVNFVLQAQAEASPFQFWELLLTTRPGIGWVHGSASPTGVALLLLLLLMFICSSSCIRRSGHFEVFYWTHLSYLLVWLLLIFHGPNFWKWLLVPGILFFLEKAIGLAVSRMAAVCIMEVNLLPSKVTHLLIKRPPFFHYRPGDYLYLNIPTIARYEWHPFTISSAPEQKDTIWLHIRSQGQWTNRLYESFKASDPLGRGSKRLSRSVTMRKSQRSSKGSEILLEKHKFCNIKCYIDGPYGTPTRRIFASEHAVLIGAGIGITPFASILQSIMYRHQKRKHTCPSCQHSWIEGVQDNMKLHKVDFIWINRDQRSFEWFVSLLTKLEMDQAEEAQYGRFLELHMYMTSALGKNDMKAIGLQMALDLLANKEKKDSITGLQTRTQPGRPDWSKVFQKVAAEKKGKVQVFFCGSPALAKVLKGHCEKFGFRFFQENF

On to `CCC(CC)C(O)C1C=CC2C(=O)N(c3ccccc3)C(=O)C2N1Nc1ccc(C#N)cc1` (stereo not given), for which the z-score in [1] was -0.35 (inactive); in assay [3], 15.4 (active); in [4], 2.91 (inactive); in assay [5], 3.47 (inactive); in assay [6], 1.51 (inactive); in assay [7], -1.11. Also, the z-score in assay [8] was -1.49 (inactive); in assay [9], -3.45 (inactive); in assay [10], -3.2. The same molecule had a composite z-score in assay [2] of 0.675.

`O=C1OCCC=C[C@H]2OC34C=CCN(Cc5ccccc5)C(=O)[C@H]3N(CCCCCO)C(=O)[C@@H]4C12` (stereo not given in full): the z-score in [1] was 1.8 (inactive); in [3] it was 1.77 (inactive); in assay [4] it was 0.18 (inactive); in assay [5] it was 2.12 (inactive); in assay [6], 0.551 (inactive); in [7] it was 0.469. Moreover, the z-score in assay [8] was 1.39 (inactive); in assay [9], 0.701 (inactive); in [10], 1.38. For the same molecule, the composite z-score in assay [2] amounted to 0.282.

For the molecule `CCOC(=O)C[C@H]1[C@H](OC(=O)Cc2ccc3c(c2)OCO3)[C@@H](NC(=O)c2ccc(-c3ccccc3)cc2)c2cc(OCCCO)ccc2N1C(=O)c1ccccc1`, the z-score in assay [1] is 2.36 (inactive); in assay [3], 8.3 (active); in [4] it was 1.63 (inactive); in assay [5], -0.825 (inactive); in assay [6], 0.505 (inactive); in assay [7] it was -0.0321. Also, the z-score was -0.588 (inactive) in assay [8], 0.674 (inactive) in assay [9] and 1.8 in assay [10]. For the same molecule, the composite z-score in [2] is -0.122.

Consider `CC(C)C(=C=CC[C@@H](O)c1ccccc1OCCO)C[C@@H](O)c1ccccn1`, for which the z-score was -0.258 (inactive) in assay [1]; 6.05 (inactive) in assay [3]; 1.2 (inactive) in [4]; 0.611 (inactive) in [5]; 0.774 (inactive) in assay [6]; -0.632 in assay [7]. Moreover, the z-score in [8] is 0.216 (inactive); in assay [9], -0.725 (inactive); in [10] it was -1.6. Further, in assay [2], the composite z-score stood at 0.0437.

On to `COc1ccc(NN2C(C(O)c3ccc(OC)c(OCc4ccccc4)c3)C=CC3C(=O)N(C4CCCCC4)C(=O)C32)cc1` (stereo not given), for which the z-score in assay [1] was 0.678 (inactive); in assay [3], 4.41 (inactive); in assay [4], 1.38 (inactive); in [5], 0.31 (inactive); in [6], 1 (inactive); in [7] it was 0.0173. Also, the figures for the z-score in assay [8], in assay [9] and in assay [10] were -0.195 (inactive), -1.96 (inactive) and -0.604, respectively. Further, in assay [2], the composite z-score was determined as 0.32.

Take `CCCCCN1CC=CC23O[C@@H]4/C=C\CCC(C)OC(=O)C4[C@H]2C(=O)N(CCCCCO)[C@@H]3C1=O` (stereo not given in full): the z-score was 2.65 (inactive) in [1]; 0.42 (inactive) in [3]; -0.524 (inactive) in assay [4]; -0.935 (inactive) in [5]; -0.875 (inactive) in assay [6]; 0.832 in assay [7]. In addition, the z-score in assay [8] was 1.03 (inactive); in [9], -0.177 (inactive); in assay [10] it was 1.45. In assay [2], the composite z-score is -0.493.

Turning to `O=C1O[C@@H](c2ccccc2)[C@@H](c2ccccc2)N2[C@@H](c3ccc(OCCO)cc3)[C@]3(C(=O)Nc4ccccc43)[C@@H](C(=O)Nc3nc4ccccc4s3)[C@H]12`, the z-score in assay [1] was 0.515 (inactive); in assay [3], 5.55 (inactive); in assay [4] it was 2.55 (inactive); in assay [5] it was 1.37 (inactive); in [6], 2.01 (inactive); in assay [7], 0.298. Besides, the z-score is 1.68 (inactive) in assay [8], 1.24 (inactive) in [9] and 1.63 in [10]. In assay [2], this molecule returned a composite z-score of 0.919.

As for `O=C1c2ccccc2[C@@]2(Cc3ccccc3N(Cc3ccccc3)C2=O)[C@H](c2ccc(CO)cc2)N1C1CCCCC1`, the z-score in [1] was 0.414 (inactive); in assay [3], -0.101 (inactive); in assay [4], 0.546 (inactive); in assay [5] it was 0.105 (inactive); in assay [6] it was 0.327 (inactive); in assay [7], 0.126. The z-score in assay [8] was 0.162 (inactive); in assay [9] it was -0.143 (inactive); in assay [10] it was -0.548. Also, in assay [2], the composite z-score stood at 0.0437.

For the molecule `C=C[C@H](C)[C@@H](O)c1ccc(O)c2ccccc12`, the z-score is 0.048 (inactive) in assay [1]; 1.01 (inactive) in [3]; 1.05 (inactive) in [4]; 0.0353 (inactive) in [5]; 1.02 (inactive) in assay [6]; -0.157 in assay [7]. Also, the z-score in [8] is -5.28 (inactive); in [9], -1.05 (inactive); in assay [10] it was 1.33. In assay [2], the composite z-score came to 0.169.

With `COc1ccc([Si](C)(C)[C@@H]2[C@@H](CCn3cc([C@H](O)c4ccccc4)nn3)O[C@]3(C(=O)N(Cc4ccc(N5C(=O)c6cccc7cccc5c67)cc4)c4ccccc43)[C@H]2C)cc1`, the z-score in assay [1] is 0.74 (inactive); in assay [3], 1.23 (inactive); in [4] it was -0.611 (inactive); in assay [5] it was 0.957 (inactive); in assay [6] it was -0.68 (inactive); in assay [7], 1.11. The z-score in assay [8] was 0.584 (inactive); in assay [9] it was 1.01 (inactive); in [10], -0.539. The composite z-score in assay [2] is -0.14.

With `CC(C)c1ccc(NN2C(C(O)c3c(F)cccc3Cl)C=CC3C(=O)N(c4ccccc4)C(=O)C32)cc1` (stereo not given), the z-score was -2.03 (inactive) in [1]; 2.86 (inactive) in assay [3]; 1.18 (inactive) in [4]; 1.12 (inactive) in assay [5]; 1.02 (inactive) in assay [6]; -1.02 in assay [7]. Besides, the values for the z-score in assay [8], in assay [9] and in assay [10] were -1.38 (inactive), -5.38 (inactive) and -4.14, respectively. In addition, the composite z-score in assay [2] came to 1.22.

`Cc1cc(C)c(C(O)C2C=CC3C(=O)N(c4ccccc4)C(=O)C3N2Nc2ccc(C#N)cc2)c(C)c1` (stereo not given): the z-score in assay [1] was -0.197 (inactive); in assay [3], 7.4 (inactive); in [4], 1.27 (inactive); in assay [5], 0.742 (inactive); in assay [6] it was 1.27 (inactive); in assay [7], -0.649. For the same molecule, the z-score in assay [8] was 0.0492 (inactive); in assay [9] it was -2.68 (inactive); in assay [10], -2.1. Also, the composite z-score in [2] worked out at 0.938.

The values are drawn from PubChem BioAssay.
